In PubChem BioAssay:
Records with an inconclusive call do not appear. The source made the active and inactive calls.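 The calls were made as follows, unless noted: active = viability at or below 10% of carrier control in both of two separate runs; inconclusive = viability at or below 10% in only one of the two runs; inactive = the rest.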

Assays:
[1] = Her2 expression decrease, cell viability multiplex – SKBR3 breast tumor cells, AlphaScreen, ATP viability, primary screen (AID 461;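 active = Her2 level under about 52% in both replicate screens, with viability over 70% of control, limit read from the data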;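 as to Her2 level: lower value means less Her2 protein in the cells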;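 as to viability: percent of carrier control wells set as 100% viability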); details: SKBR3 Her2 protein level, 18-24 h, measured here: SKBR3 viability, ATP luminescence, at 10 µM
[2] = target: Receptor tyrosine-protein kinase erbB-2 (Homo sapiens) (UniProt P04626); test: as above; details: 18-24 h, at 10 µM, stronger effect = lower value
[3] = reduced viability of SK-BR-3 breast cancer cells – cell-based, 24 h, human, pilot screen (AID 572); details: SK-BR-3 viability, CellTiter-Glo luminescence, at 10 µM, stronger effect = lower value;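 also: compound exposure lasted between 18 and 24 h rather than exactly 24 h; 100% = carrier-treated control wells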
[4] = HUVEC growth inhibition – cell-based, human, primary screen (AID 575;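 active = viability at or below 30% in both replicate assays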;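 also: 100% = median of untreated cell wells with 0.1% DMSO on each plate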); details: HUVEC proliferation, CellTiter-Glo luminescence, 72 h; at 10 µM; stronger effect = lower value
[5] = H69AR cell proliferation blockers – human, duplicate replicates, primary screen (AID 580;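 active = viability at or under a set limit in both replicates, limit being median viability minus 3 SD, cut at about 48% in these data, passing the limit was not always enough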;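 also: 100% = mean luminescence of untreated wells and 0% = no signal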); details: H69AR lung tumor cells viability, ATP luminescence, 72 h; at 10 µM; stronger effect = lower value
[6] = MRP1 drug-resistance reversers in H69AR cells – cell-based, doxorubicin co-treatment, pilot screen (AID 601;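 active = viability loss from added drug above about 55%, and viability with drug at most 40%, in both replicates, limit read from the data, passing the limit was not always enough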); details: CellTiter-Glo, 72 h, at 10 µM; for differential viability (reversal): stronger effect = higher value
[7] = yeast transport mutant growth inhibition pilot in 384-well plates, post-Golgi transport modulator project (AID 636; in the data active = inhibition above about 31%); details: absorbance 615 nm, about 18 h, stronger effect = higher value
[8] = growth suppression of yeast trafficking mutant, preliminary HTS, modulators of trafficking downstream of Golgi apparatus project, 1536-format plate, OD 615 nm (AID 637; in the data active = inhibition above about 30%); details: yeast transport mutant growth, absorbance 615 nm, 18 h; stronger effect = higher value
[9] = S. cerevisiae growth inhibition in permissive medium (OD615), pilot counter-assay for S. cerevisiae lifespan shortening project, permissive growth control (AID 705;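 active = growth inhibition above 25% in both replicates, a cutoff set 3 SD above the mean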); details: OD615, 24 h, at 10 µM, stronger effect = higher value
[10] = S. cerevisiae growth inhibition in restrictive medium, OD615, pilot screen, restrictive growth control, yeast lifespan reduction project (AID 706;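 active = growth inhibition above a set limit, 3 SD over mean compound inhibition, in both replicates, cut at about 43% in these data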;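 also: modified DeaD lifespan yeast strain shifted to restrictive glucose medium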); details: OD615, 48 h, at 10 µM, stronger effect = higher value
[11] = doxorubicin toxicity protection in MRP-1 cells – H69AR cells, CellTiter-Glo, duplicate, MRP-1 activator project, pilot screen (AID 807;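 active = viability increase at or above a cutoff of the median across tested compounds plus 3 SD, cut at about 8.5% in these data, passing the limit was not always enough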;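 also: compound pretreatment 18-22 h then 72 h combined with doxorubicin; 0% = doxorubicin alone and 100% = vehicle without doxorubicin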); details: H69AR viability with doxorubicin, CellTiter-Glo luminescence; at 10 µM; stronger effect = higher value
[12] = viability of HCT116 without oncogenic beta-catenin – human colon tumor cells, pilot screen (AID 823;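 active = cell viability at or below a set limit in both duplicate runs, the limit being the all-compound median minus 4 SD, cut at about 23% in these data, passing the limit was not always enough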;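 also: 0% = wells killed by 20 µM Hyamine and 100% = untreated DMSO cell wells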); details: HCT116 beta-catenin knockout viability, CellTiter-Glo, 60 h; at 10 µM; stronger effect = lower value
[13] = viability of PTEN-null HCT116 cells – cell-based, HCT116 clonal line, CellTiter-Glo, pilot screen (AID 824;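 active = viability at or below 27.92% in each of two runs, the all-compound median minus 4 SD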;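 also: 0% = 20 µM Hyamine control and 100% = vehicle cell control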); details: HCT116 PTEN-deleted viability, 60 h, at 10 µM, stronger effect = lower value
[14] = RAM pathway blockade in budding yeast – dse1pr::URA3 reporter, 5-FOA selection, pilot screen (AID 869;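 active = inhibition over a set limit, the all-compound mean plus 3 SD, in both replicate runs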;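 also: 0% = DMSO wells with no growth and 100% = 10 µM 1-NA-PP1 with full growth; RAM network block rescues cells from 5-FOA so hits raise OD615 growth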); details: S. cerevisiae dse1pr::URA3 5-FOA growth, OD615, 2 d; at 10 µM; stronger effect = higher value; strain carries analog-sensitive mutant Cbk1 kinase
[15] = RAM signaling pathway blockade in yeast – S. cerevisiae, Pdr1DBD-CYC8 efflux-inhibited sensitized strain, primary screen (AID 1298;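 active = RAM network inhibition above 8.4% in each of two replicates, 3 SD over the compound average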;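 also: 0% = DMSO untreated cells without growth and 100% = 10 µM 1-NA-PP1 full growth; higher means more yeast growth rescued from 5-FOA killing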); details: S. cerevisiae cbk1-as DSE1-URA3 strain, 5-FOA growth OD615, 2 d; at 50 µM; stronger effect = higher value
[16] = H69AR cells + 2 uM doxorubicin, measured here: viability with 2 uM doxorubicin, stronger effect = lower value
[17] = H69AR cells, compound alone cytotoxicity

Chain of Receptor tyrosine-protein kinase erbB-2 (Homo sapiens) (P04626 whole entry, looked up): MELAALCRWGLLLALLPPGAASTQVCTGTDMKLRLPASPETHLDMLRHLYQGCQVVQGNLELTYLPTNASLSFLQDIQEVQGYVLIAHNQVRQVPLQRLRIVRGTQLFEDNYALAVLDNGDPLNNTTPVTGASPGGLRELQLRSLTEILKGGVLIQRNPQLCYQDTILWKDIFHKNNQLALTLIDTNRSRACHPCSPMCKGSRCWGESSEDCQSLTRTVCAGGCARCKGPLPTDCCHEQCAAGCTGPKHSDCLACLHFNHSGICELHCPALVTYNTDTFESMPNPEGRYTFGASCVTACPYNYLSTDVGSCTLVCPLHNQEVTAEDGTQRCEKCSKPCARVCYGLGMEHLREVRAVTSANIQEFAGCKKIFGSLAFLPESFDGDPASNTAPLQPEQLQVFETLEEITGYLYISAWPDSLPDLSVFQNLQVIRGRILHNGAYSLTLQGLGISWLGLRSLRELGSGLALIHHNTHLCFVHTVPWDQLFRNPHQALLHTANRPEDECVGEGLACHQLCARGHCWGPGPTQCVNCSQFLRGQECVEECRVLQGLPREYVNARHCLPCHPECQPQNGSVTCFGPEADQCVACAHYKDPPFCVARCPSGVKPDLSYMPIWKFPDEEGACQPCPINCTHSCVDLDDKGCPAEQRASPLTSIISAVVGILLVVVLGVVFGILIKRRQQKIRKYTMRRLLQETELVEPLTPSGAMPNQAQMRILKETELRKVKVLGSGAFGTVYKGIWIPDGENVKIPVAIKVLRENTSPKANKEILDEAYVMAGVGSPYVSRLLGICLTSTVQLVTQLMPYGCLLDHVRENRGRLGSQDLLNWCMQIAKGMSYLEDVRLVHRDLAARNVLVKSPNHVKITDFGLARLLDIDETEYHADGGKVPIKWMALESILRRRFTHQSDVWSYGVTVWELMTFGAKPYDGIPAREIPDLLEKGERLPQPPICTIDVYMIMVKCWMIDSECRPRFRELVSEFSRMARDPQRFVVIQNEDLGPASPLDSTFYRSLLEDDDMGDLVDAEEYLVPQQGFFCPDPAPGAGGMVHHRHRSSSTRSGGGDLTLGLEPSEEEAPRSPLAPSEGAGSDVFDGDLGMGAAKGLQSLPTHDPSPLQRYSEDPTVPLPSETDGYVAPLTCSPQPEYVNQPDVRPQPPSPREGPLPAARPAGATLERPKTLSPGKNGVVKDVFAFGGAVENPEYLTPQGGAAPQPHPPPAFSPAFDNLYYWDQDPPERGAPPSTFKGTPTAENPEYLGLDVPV

SMILES | viability [1] | Her2 level [2] | viability [3] | viability [4] | viability [5] | differential viability (reversal) ([6]; H69AR cells + 2 uM doxorubicin) | viability [6, 16] | viability [6, 17] | inhibition [7] | inhibition [8] | growth inhibition [9] | growth inhibition [10] | viability increase [11] | viability [12] | viability [13] | inhibition [14] | RAM network inhibition [15]
O=C(CSc1nnc(Cn2c(=O)sc3ccccc32)n1-c1ccccc1)Nc1nccs1 | 97% | 106% (inactive) | 97% (inactive) | 66.9% (inactive) | 84.2% (inactive) | 0.24% (inactive) | 84% | 84.2% | -5.73% (inactive) | -4.43% (inactive) | 11.2% (inactive) | 27.2% (inactive) | -3.44% (inactive) | 89.5% (inactive) | 90% (inactive) | 2.44% (inactive) | 2.05% (inactive)
CCOc1cc(C2CC(=O)N3CN(C4CCCCC4)CSC3=C2C#N)ccc1O (stereo not given) | 85% | 108% (inactive) | 85% (inactive) | 113% (inactive) | 87.3% (inactive) | -13.7% (inactive) | 101% | 87.3% | 1.92% (inactive) | 2% (inactive) | 41.6% (active) | 76% (active) | -4.1% (inactive) | 105% (inactive) | 95.1% (inactive) | 0.17% (inactive) | 2.85% (inactive)
CSc1nc2c(c(=O)n1C)SC(C)C2 (stereo not given) | 97% | 92.5% (inactive) | 97% (inactive) | 103% (inactive) | 90.8% (inactive) | -4.56% (inactive) | 95.4% | 90.8% | -5.87% (inactive) | -1.67% (inactive) | -6.38% (inactive) | -10.4% (inactive) | -2.62% (inactive) | 103% (inactive) | 93.5% (inactive) | 1.56% (inactive) | 5.01% (inactive)
CCOC(=O)C1CCN(c2c(NC3CCCc4ccccc43)c(=O)c2=O)CC1 (stereo not given) | 82% | 106% (inactive) | 82% (inactive) | 106% (inactive) | 87.7% (inactive) | 0.54% (inactive) | 87.2% | 87.7% | 1.41% (inactive) | 0.67% (inactive) | 6.77% (inactive) | -3.4% (inactive) | -1.77% (inactive) | 102% (inactive) | 96.8% (inactive) | -0.155% (inactive) | 0% (inactive)
CCn1cc(C2=NOC(C(=O)Nc3c(C)nn(Cc4ccc(F)cc4)c3C)C2)c(C)n1 (stereo not given) | 76.5% | 86.5% (inactive) | 76.5% (inactive) | 86.2% (inactive) | 88.2% (inactive) | 1.12% (inactive) | 87.1% | 88.2% | -1.41% (inactive) | 1.67% (inactive) | -11.1% (inactive) | 2.07% (inactive) | 1.43% (inactive) | 95.2% (inactive) | 103% (inactive) | 1.9% (inactive) | 1.61% (inactive)
O=C(NC1CCCCCC1)c1c(F)c(F)c(F)c(F)c1F | 76.5% | 92% (inactive) | 76.5% (inactive) | 78.9% (inactive) | 101% (inactive) | 15.7% (inactive) | 85.2% | 101% | 0.26% (inactive) | -8.67% (inactive) | 4.54% (inactive) | 7.52% (inactive) | -3.82% (inactive) | 91.8% (inactive) | 93.5% (inactive) | 1.01% (inactive) | -1.79% (inactive)
COc1ccc(OCCSc2nc3ccccc3n2CC(=O)O)cc1 | 92.5% | 108% (inactive) | 92.5% (inactive) | 85.4% (inactive) | 97.8% (inactive) | 2.5% (inactive) | 95.3% | 97.8% | -3.21% (inactive) | -2% (inactive) | -2.19% (inactive) | -5.21% (inactive) | -0.98% (inactive) | 99.6% (inactive) | 94.8% (inactive) | 0.61% (inactive) | 4.44% (inactive)
COc1ccc(-c2nc(CCNC(=O)c3ccco3)cs2)cc1OC | 96.5% | 102% (inactive) | 96.5% (inactive) | 89.2% (inactive) | 77.9% (inactive) | 0.52% (inactive) | 77.4% | 77.9% | -4.67% (inactive) | -2.95% (inactive) | -4.64% (inactive) | -8.75% (inactive) | -3.3% (inactive) | 95.3% (inactive) | 87.7% (inactive) | 0.415% (inactive) | -1.56% (inactive)
CC(CCc1ccco1)NC(=O)Cn1ncc2c1-c1ccccc1OC2 (stereo not given) | 93% | 90% (inactive) | 93% (inactive) | 90.8% (inactive) | 92.9% (inactive) | 11.9% (inactive) | 81% | 92.9% | -2.4% (inactive) | -0.66% (inactive) | -5.12% (inactive) | -19% (inactive) | -4.45% (inactive) | 101% (inactive) | 91.3% (inactive) | 1.11% (inactive) | 7.86% (inactive)
COc1cccc(C2CC(=O)Nc3c2c(=O)n(C)c(=O)n3C)c1OC (stereo not given) | 98.5% | 101% (inactive) | 98.5% (inactive) | 93.8% (inactive) | 102% (inactive) | 15.2% (inactive) | 87% | 102% | 1.33% (inactive) | -4.75% (inactive) | -3.2% (inactive) | -1.43% (inactive) | 0.25% (inactive) | 98.9% (inactive) | 95.9% (inactive) | 2.06% (inactive) | 7.39% (inactive)
